Assay outcomes (PubChem)
CCHF vOTU inh: blocks the CCHF virus ovarian tumor domain protease; 370,000 tested, 0.55% active; AID 651958; CCHFV vOTU protease, Pep-AMC fluorescence; inhibition, % at 11.5 µM; in the data active = inhibition above about 30%; also: 0% = vehicle wells with enzyme and 100% = no enzyme wells
3CLpro inhibitor: SARS-CoV 3CLpro protease inhibition | inhibition, % at 6 µM | 290,000 tested, 0.14% active | P0C6X7 | recombinant SARS-CoV 3CLpro, quenched FRET peptide cleavage; in the data active = inhibition above about 12%
Mtb bLac sens: beta-lactam sensitization of Mtb H37Rv | AID 434955 | 330,000 tested, 0.27% active | M. tuberculosis H37Rv growth with meropenem, percent inhibition | inhibition, % at 25 µM; call rule not given here;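 also: growth measured after seven days incubation then overnight dye step; 0% = bacteria only wells and 100% = bacteria with antibiotic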
ugtP null kill: kills S. aureus RN4220 lacking UgtP; S. aureus RN4220 ugtP deletion, OD600 growth, 16 h; growth inhibition, % (test concentration not listed); 330,000 tested, 0.54% active; AID 1259309; in the data active = growth inhibition above about 68%;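 also: plate controls were untreated wells for no effect and antibiotic for full effect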
RN4220 kill: kills Staphylococcus aureus RN4220 | S. aureus RN4220 growth, OD600, 16 h | inhibition, % (test concentration not listed) | 330,000 tested, 0.33% active | AID 1259311; in the data active = inhibition above about 85%;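 also: plate controls were untreated cells for no effect and reference antibiotic for full effect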
MazEF act: increases E. coli MazEF RNase cleavage of RNA | P0AE70 | FAM/BHQ RNA-DNA oligo cleavage fluorescence, 5 h | activation, % at 20 µM | 350,000 tested, 0.32% active | AID 504720; in the data active = activation above about 50%
Target sequence (P0AE70 whole entry, looked up): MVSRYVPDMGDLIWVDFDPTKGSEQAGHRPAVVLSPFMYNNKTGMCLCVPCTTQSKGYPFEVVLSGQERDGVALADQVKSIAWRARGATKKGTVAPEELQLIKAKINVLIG
Starred values were filed as active, the others as inactive; i = inactive; ? = inconclusive; . = no result shown; + = active, no number. An excerpt weighted towards active compounds, which were near 1.3% of everything screened.

SMILES	CCHF vOTU inh	3CLpro inhibitor	Mtb bLac sens	ugtP null kill	RN4220 kill	MazEF act
O=C(Cc1ccccc1)NC(Cc1ccc(O)cc1)C(=O)O (configuration not stated)	.	.	.	-1	-1	.
Cc1ccc(C2C3C(=O)N(C)C(=O)C3[C@]3(C)C(=O)N(Cc4ccccn4)CC(=O)N23)o1 (some centres not stated)	.	.	.	-3	6	.
NS(=O)(=O)c1ccc(NC(=S)NC(=O)C2CCCCC2)cc1	24	2	11	89*	5	-1
Oc1ccc(-c2cccc(-c3ccc(O)cc3)n2)cc1	2	-8	12	99*	98*	7
CC1c2cccc(O)c2C(O)=C2C(=O)[C@]3(O)C(O)=C(C(N)=O)C(=O)C(N(C)C)C3C(O)C21 (some centres not stated)	.	.	.	99*	100*	.
O=C(Nc1c2c(nn1-c1ccc(Cl)cc1)CS(=O)(=O)C2)c1ccc2c(c1)OCO2	1	0	.	2	2	-3
CC(C)c1ccc(-c2nnn(Cc3nc4ccccc4s3)n2)cc1	8	-6	?	85*	1	-3
Nc1ncnc2c1ncn2C1CC(O)C(COP(=O)(O)O)O1 (configuration not stated)	.	.	.	6	11	.
Cc1cccc(-n2[nH]c(C)c(C=Nc3ccc4[nH]c(=O)[nH]c4c3)c2=O)c1	-2	3	-6	9	0	154*
Cc1nn(-c2ccccc2)c(C)c1C=NNS(=O)(=O)c1ccc(Cl)cc1	.	.	.	-2	-2	.
CC(=NNc1ccccn1)c1ccc(OC(F)F)cc1	.	.	.	93*	3	.
CCOc1cc(C=NNC(=O)CN2CCCCC2)ccc1OCc1cccc(Cl)c1	.	.	.	3	0	.
Oc1sc(C=Nc2ccc(F)cc2)c2ccccc12	-13	-1	7	-1	4	-354
Cc1c(C=NNC(=O)c2ccc(Br)cc2)c2ccccn2c1C(=O)c1ccncc1	1	.	-7	0	5	59*
O=C(Nc1nc(-c2cccs2)cs1)c1ccc(Cl)s1	6	3	4	94*	61	8
NC1C2CN(c3nc4c(cc3F)c(=O)c(C(=O)O)cn4-c3ccc(F)cc3F)CC12 (configuration not stated)	.	0	100	98*	100*	2
CCCCC[C@@H](C)N1C[C@@H](COCc2ccccc2)Oc2cc(N3CCC[C@H]3CO)ccc2S1(=O)=O	28	.	.	.	.	.
C=CCSC1=N/C(=C\c2cc(OC)c3c(c2)OCO3)C(=O)S1	-8	5	-10	.	.	518*
O=C(NN=Cc1ccc([N+](=O)[O-])o1)c1cn(-c2ccccc2)nc1-c1ccccc1	.	.	.	99*	100*	.
CC(=O)Nc1ccc([As](=O)(O)c2ccc([N+](=O)[O-])cc2)cc1	-8	1	9	0	6	8
Cc1cc(N2C(=O)C(O)=C(C(=O)c3ccco3)C2c2ccc(Cl)cc2)no1 (configuration not stated)	15	-1	9	73	87*	2
O=C1Nc2ccccc2C(=O)N2C1C1C(=O)N(Cc3ccccc3)C(=O)C1C2c1cccc(Br)c1 (configuration not stated)	.	.	.	-3	6	.
Cc1cc(NC(=O)/C(C#N)=C/c2ccc(-c3ccc(SC(F)F)cc3)o2)n(-c2ccccc2)n1	-2	-2	-2	-6	1	405*
Cc1cccc(C2C3C(=O)N(Cc4ccccc4)C(=O)C3[C@]3(CC(C)C)C(=O)N(c4cccc(Cl)c4)C(=O)N23)c1 (some centres not stated)	.	.	.	-15	7	.
CC[C@@H](C)[C@@H]1CN([C@@H](CN2CCC[C@H]2CN2C(N)=NC[C@H]2CC(C)C)C(C)C)C(=N)N1CCc1ccc(Cl)c(Cl)c1	16	.	100	100*	100*	8
SMILES	CCHF vOTU inh	3CLpro inhibitor	Mtb bLac sens	ugtP null kill	RN4220 kill	MazEF act
COCC1=C(C(=O)OC(C)OC(=O)OC(C)C)N2C(=O)[C@@H](NC(=O)/C(=N\OC)c3csc(N)n3)[C@H]2SC1 (some centres not stated)	3	.	-1	.	.	-7
COc1ccc(C2C(C(=O)c3ccccc3)N3c4ccccc4C=CC3C2[N+](=O)[O-])cc1 (configuration not stated)	9	3	.	-8	3	63*
CN(C)c1nc(NCc2ccccc2)nc(NN=Cc2ccc(Cl)cc2Cl)n1	.	.	.	-9	-5	.
CCN(c1ccc(OC)cc1)S(=O)(=O)c1cc(-c2cc(C)no2)ccc1C(C)C	16	0	-7	5	9	-21
CNC(=O)N(O)C1N(N=Cc2ccccc2O)C(=S)SC1(C)C (configuration not stated)	.	.	.	-2	6	.
N#C/C(=C/c1ccc(N2CCOCC2)o1)c1nc2ccccc2[nH]1	4	0	35	-15	1	428*
Cc1ccc(-n2c(/C=C/c3ccc4c(c3)OCO4)nc3ccccc3c2=O)cc1	8	-3	-1	.	.	.
C=CCn1c(=O)/c(=C/c2cc(OC)c(OC)c(OC)c2)s/c1=C(/C#N)c1nc2ccccc2n1C	4	5	-6	.	.	+
CCOC=Nc1c(C#N)c(CC#N)nn1-c1ccccc1	.	.	.	1	4	.
CCC[C@@H](CN1CCC[C@H]1CN1C(N)=NC[C@H]1CC(C)C)N1C[C@@H]([C@H](C)CC)N(CCc2ccc(Cl)c(Cl)c2)C1=N	2	.	100	100*	100*	12
Cn1c(=O)c(C(=O)NNC(=O)c2cccc(Cl)c2)c(O)c2ccccc21	-16	-1	100	100*	100*	5
Oc1[nH]c2ccc(Br)cc2c1N=NC(=S)Nc1ccc(F)cc1	9	1	1	100*	99*	-2
CC(CN1CCCC1CN1C(N)=NCC1Cc1ccccc1)N1CC(Cc2ccccc2)N(CCCC2CCCC2)C1=N (configuration not stated)	.	.	.	100*	101*	.
CCOc1cc(C=NNC(=S)Nc2ccccc2C(F)(F)F)ccc1OCC(=O)N1CCOCC1	.	.	.	3	7	.
Cn1c2ccc(F)cc2c2nc3ccccc3nc21	19	3	-1	21	3	111*
CCCc1cc2c(=O)c(-c3nc4ccccc4s3)c(COCC(=O)O)oc2cc1O	2	1	.	2	7	60*
CCN1C[C@]2(COC)C(O)CC(OC)[C@@]34C5C[C@]6(O)C(OC)C(O)[C@@](OC(C)=O)(C5C6OC(=O)c5ccccc5)C(C(OC)C23)C14 (some centres not stated)	.	.	.	-1	5	.
O=C(Nc1cccc(-c2nc3ccccc3[nH]2)c1)c1cccc(NC(=O)c2ccco2)c1	0	-3	-4	-1	9	66*
CCOC(=O)C1CN(S(=O)(=O)c2ccc(C)cc2)c2cc(S(=O)(=O)CC)ccc2O1 (configuration not stated)	2	5	10	-1	-1	-5
CC(C)c1ccc(-n2c(-c3ccccc3)c[n+]3c2CCc2ccccc2-3)cc1	2	-1	.	100*	96*	18
NC(N)=NN=Cc1ccc(OCc2ccc(Cl)cc2)cc1	.	.	.	100*	100*	.
CCC(=NNc1ccccc1)c1cnnc(-c2ccccc2)n1	.	.	.	1	2	.
